These results are taken from PubChem BioAssay.

SMILES strings stand for the structures. Inconclusive results are not listed. The source made the active and inactive calls. Cut-off read from the data, not from the text of the source, unless noted: active = percent of DMSO control GFP below about 86%; inactive = the rest, inconclusive results apart.

Test [1] can be described thus: rapamycin-like changes in RPL19A-GFP expression – cell-based, S. cerevisiae, multiplex flow cytometry, primary screen (AID 1862).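 Note: lower values mimic rapamycin by blocking the RPL19A rise seen in DMSO cells.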 To be noted: S. cerevisiae RPL19A-GFP strain, flow cytometry fluorescence, 3 h; at 10 µM; stronger effect = lower value. Background: Flow cytometry measures light scatter and fluorescence of single cells or particles in a stream.
The nature of test [2]: TOR pathway GLN3 branch reporter MEP2-GFP changes – S. cerevisiae, multiplex flow cytometry, primary screen (AID 1867;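 active = GFP response, as percent of the DMSO control, above the screen-wide mean plus 3 SD, about 139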;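 note: median GFP channel fluorescence of barcode-gated MEP2-GFP cells measured by flow cytometry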). To be noted: S. cerevisiae MEP2-GFP strain, 3 h, at 10 µM, stronger effect = higher value, 100% means same as DMSO wells.
Test [3] in a line: TOR pathway RTG branch CIT2 reporter changes – S. cerevisiae, GFP fusion, multiplex flow cytometry, primary screen (AID 1870;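 active = percent response above a set limit, the screen-wide mean plus 3 SD, cut at about 130% in these data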;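 note: barcoded CIT2-GFP strain pooled with four other GFP strains with rapamycin as positive control; median GFP fluorescence per well over plate mean of DMSO wells so 100% = DMSO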). To be noted: S. cerevisiae CIT2-GFP expression, 3 h, at 10 µM, stronger effect = higher value.
Test [4] in a line: TOR pathway LAP4-GFP level changes – S. cerevisiae, multiplex flow cytometry, primary screen (AID 1873;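 active = GFP signal, as percent of the solvent control, above the screen mean plus 3 SD, about 149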). To be noted: S. cerevisiae LAP4-GFP expression, 3 h, at 10 µM, stronger effect = higher value.
Test [5] is described as follows: yeast AGP1-GFP level changes, GLN3 branch – cell-based, multiplex flow cytometry, S. cerevisiae, primary screen (AID 1887;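 active = GFP signal above the screen-wide mean plus 3 SD, that is over about 124.5% of the solvent control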;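 note: AGP1-GFP fusion strain of S. cerevisiae within a five-strain barcoded multiplex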). To be noted: 3 h, at 10 µM, stronger effect = higher value.
Test [6] is described as follows: reduced mouse 2C T cell binding to pMHC/ICAM-1 vesicles – MLPCN validation set, flow cytometry, LFA-1/ICAM-1 modulator project, pilot screen (AID 2523;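 active = response below a set limit, under 55% cells CD8-positive and vesicle-bound, and CD8 cells' 90th-percentile brightness under 279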;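 for vesicle binding response: mean PE anti-B7-1 fluorescence of CD8+ cells relative to row control; 100% = QL9-loaded vesicles with DMSO vehicle in the same plate row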). To be noted: 2C mouse CD8+ T cells, at 7 µM, stronger effect = lower value; double positive events: measured here: CD8+/vesicle+ event percentage.
For test [7], the target named is Integrin beta-1 (Homo sapiens) + Integrin alpha-4 (Homo sapiens) (UniProt P13612+P05556). Nature of the test: alpha4beta1 integrin LIBS antibody binding reduction – U937 cells, HUTS-21 mAb, flow cytometry, validation set, VLA-4 allosteric modulator project, pilot screen (AID 2674;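 active = inhibition above 50%, about 3 SD of the validation set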;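 note: antibody binding induced by the VLA-4 ligand LDV present at three times its Kd; 0% = LDV ligand with antibody and no compound and 100% = antibody without LDV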). To be noted: HUTS-21 LIBS mAb binding, at 6.7 µM, stronger effect = higher value, binding induced by LDV ligand.
Integrin beta-1 (Homo sapiens) + Integrin alpha-4 (Homo sapiens), sequence (P05556 whole entry, looked up): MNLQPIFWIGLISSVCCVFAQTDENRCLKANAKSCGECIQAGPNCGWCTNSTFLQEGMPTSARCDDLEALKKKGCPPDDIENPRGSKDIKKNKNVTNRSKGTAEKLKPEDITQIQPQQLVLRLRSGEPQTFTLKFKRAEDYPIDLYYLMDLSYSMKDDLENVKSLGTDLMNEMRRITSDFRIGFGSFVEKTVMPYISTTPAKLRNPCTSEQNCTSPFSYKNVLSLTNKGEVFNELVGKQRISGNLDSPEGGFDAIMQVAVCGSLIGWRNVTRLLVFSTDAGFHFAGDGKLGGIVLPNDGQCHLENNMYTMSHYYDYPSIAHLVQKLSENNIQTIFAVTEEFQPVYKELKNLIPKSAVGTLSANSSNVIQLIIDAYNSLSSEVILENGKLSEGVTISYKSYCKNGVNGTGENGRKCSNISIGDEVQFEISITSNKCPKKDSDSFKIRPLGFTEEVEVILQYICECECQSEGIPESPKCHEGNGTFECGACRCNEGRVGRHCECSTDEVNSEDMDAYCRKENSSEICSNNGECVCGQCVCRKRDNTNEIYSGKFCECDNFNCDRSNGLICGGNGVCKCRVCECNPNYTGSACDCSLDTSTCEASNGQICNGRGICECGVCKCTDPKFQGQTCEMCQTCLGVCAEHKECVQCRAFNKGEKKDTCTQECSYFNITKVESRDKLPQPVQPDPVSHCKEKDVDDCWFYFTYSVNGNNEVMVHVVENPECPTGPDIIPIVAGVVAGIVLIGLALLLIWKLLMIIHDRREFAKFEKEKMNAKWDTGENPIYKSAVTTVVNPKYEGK
Integrin beta-1 (Homo sapiens) + Integrin alpha-4 (Homo sapiens), sequence (P13612 whole entry, looked up): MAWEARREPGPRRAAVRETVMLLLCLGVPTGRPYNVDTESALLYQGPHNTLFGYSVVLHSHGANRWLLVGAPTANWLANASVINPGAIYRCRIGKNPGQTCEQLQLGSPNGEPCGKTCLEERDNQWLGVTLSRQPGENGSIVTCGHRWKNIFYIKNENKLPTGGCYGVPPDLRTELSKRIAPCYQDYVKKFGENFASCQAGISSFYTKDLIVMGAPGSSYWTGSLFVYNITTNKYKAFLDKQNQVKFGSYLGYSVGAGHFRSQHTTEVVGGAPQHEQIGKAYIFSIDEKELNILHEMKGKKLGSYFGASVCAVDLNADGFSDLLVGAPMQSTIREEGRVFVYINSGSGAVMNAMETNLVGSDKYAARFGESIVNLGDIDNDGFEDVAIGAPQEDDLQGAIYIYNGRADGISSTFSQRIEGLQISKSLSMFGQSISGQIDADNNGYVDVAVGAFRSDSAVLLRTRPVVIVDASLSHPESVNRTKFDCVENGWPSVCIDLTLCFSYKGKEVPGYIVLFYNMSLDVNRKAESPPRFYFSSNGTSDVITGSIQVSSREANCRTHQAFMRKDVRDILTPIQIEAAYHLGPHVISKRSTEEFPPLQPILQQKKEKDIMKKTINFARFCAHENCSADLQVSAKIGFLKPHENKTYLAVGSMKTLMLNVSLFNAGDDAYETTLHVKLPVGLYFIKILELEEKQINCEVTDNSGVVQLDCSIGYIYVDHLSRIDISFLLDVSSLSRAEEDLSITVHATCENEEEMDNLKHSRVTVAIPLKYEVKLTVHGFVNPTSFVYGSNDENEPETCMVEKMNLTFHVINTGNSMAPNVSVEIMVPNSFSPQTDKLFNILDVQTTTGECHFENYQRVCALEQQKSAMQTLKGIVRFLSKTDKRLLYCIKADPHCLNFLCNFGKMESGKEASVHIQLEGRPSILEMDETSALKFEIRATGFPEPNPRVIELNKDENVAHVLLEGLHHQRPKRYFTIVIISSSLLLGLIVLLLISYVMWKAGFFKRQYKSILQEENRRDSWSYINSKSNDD

Test [8] in a line: calorie-restriction mimetic ROS inhibitors, yeast – validation compound set, pilot screen (AID 2706;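 active = superoxide response below 65% of plate, a cut near 3 SD across the whole screen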;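 note: yeast exposed to compound for one week at 30 degrees C before staining; 100% = mean of all compound wells on the same plate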). To be noted: S. cerevisiae aging, superoxide DHE fluorescence; at 10 µM; stronger effect = lower value.
The target of test [9] is Beta-adrenergic receptor kinase 1 (Homo sapiens) (UniProt P25098). Nature of the test: GRK2 binders displacing RNA aptamer, biochemical, validation, human GRK2, bead flow cytometry (AID 488806;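 active = aptamer binding inhibition above 30%, about 3 SD of noise from non-fluorescent compounds; inactive = inhibition at or below 30%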). To be noted: bead-bound GRK2, FAM-aptamer displacement, at 10 µM, stronger effect = higher value.
Beta-adrenergic receptor kinase 1 (Homo sapiens), sequence (P25098 whole entry, looked up): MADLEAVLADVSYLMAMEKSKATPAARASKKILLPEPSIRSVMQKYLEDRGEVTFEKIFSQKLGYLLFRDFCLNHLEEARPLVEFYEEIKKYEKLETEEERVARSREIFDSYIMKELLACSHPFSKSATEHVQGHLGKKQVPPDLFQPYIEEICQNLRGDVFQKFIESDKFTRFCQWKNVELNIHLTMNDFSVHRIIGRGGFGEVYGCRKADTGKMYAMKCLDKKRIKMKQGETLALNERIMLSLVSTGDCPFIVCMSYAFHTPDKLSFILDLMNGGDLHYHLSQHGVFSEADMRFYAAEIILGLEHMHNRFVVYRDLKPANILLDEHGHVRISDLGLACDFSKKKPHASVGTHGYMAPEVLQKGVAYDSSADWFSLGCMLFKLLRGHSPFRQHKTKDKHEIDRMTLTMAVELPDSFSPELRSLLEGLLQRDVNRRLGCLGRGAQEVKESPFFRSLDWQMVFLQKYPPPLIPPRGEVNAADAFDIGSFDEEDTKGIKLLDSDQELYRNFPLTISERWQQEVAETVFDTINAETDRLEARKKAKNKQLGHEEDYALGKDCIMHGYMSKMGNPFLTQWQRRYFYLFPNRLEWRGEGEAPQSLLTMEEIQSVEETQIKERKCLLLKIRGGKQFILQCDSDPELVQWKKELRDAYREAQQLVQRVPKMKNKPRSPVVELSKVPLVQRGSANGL
Test [10] concerns the target Beta-2 adrenergic receptor (Homo sapiens) (UniProt P07550). Nature of the test: agonist-induced loss of surface beta2AR – cell-based, FAP fluorogen, flow cytometry, validation set, pilot screen (AID 504459;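 active = percent response above 42, roughly 3 SD of non-fluorescent test compounds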;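 note: agonist-driven loss of surface beta2AR via internalization measured by FAP dye flow cytometry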). To be noted: Am2.2-beta2AR cells, at 10 µM, stronger effect = higher value.
In test [11] the target is AP-2 complex subunit beta (Homo sapiens) (UniProt P63010). Nature of the test: beta-arrestin/AP2 interaction blockers – biochemical, validation set, GST-AP2 beads, flow cytometry, pilot screen (AID 504541;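 active = inhibition above 54%, about 3 SD of non-fluorescent compounds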;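 note: AP2 carries R879A mutation and is captured from E. coli lysate; bead-bound FITC arrestin peptide fluorescence measuring arrestin peptide binding to AP2; 0% = DMSO wells and 100% = excess unlabeled arrestin peptide control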). To be noted: FITC arrestin peptide, at 10 µM, stronger effect = higher value, AP2 beta2 appendage fragment, R879A mutant.
AP-2 complex subunit beta (Homo sapiens), sequence (P63010 whole entry, looked up, the tested form may be a part, one chain of several): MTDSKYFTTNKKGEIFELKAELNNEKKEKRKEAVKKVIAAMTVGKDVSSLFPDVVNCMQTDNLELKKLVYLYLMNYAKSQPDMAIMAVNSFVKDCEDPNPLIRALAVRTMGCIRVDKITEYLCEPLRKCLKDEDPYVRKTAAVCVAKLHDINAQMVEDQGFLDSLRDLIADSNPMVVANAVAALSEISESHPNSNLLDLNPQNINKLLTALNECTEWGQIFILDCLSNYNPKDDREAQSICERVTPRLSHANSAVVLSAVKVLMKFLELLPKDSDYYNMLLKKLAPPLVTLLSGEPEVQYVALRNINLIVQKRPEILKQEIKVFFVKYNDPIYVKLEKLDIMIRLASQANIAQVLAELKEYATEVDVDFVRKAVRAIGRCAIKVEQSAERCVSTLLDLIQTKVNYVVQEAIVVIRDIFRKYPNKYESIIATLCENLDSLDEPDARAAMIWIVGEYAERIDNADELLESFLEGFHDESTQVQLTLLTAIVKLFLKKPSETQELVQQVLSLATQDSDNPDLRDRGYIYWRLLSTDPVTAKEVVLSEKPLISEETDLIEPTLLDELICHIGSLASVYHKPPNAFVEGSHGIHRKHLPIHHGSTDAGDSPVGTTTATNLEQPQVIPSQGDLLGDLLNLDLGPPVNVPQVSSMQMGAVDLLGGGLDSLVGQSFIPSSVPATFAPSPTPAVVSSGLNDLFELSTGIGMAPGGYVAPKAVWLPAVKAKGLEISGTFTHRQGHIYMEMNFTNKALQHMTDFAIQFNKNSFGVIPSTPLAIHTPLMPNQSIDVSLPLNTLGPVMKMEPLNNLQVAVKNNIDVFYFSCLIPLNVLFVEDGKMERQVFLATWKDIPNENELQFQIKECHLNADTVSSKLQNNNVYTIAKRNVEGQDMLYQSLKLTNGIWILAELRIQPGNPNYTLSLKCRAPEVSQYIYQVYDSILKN
A short description of test [12]: cytosolic pH regulators acting via V-ATPase – S. cerevisiae, pHLuorin, HTS validation (AID 504600; in the data active = response above about 15%;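 note: plate controls were DMSO for no effect and reference compound for full effect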). To be noted: V-ATPase proton transport, at 10 µM, stronger effect = higher value.
For test [13], the system named is anti-desmoglein-3 scFv antibody binding to human DSG3. Nature of the test: blockers of pathogenic pemphigus antibody–desmoglein-3 binding – biochemical, validation compound set, bead-based, flow cytometry, pilot screen (AID 588368;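 active = binding below the plate cutoff, the plate median minus 3 SD, with a reading above zero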;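 note: signal is the median channel fluorescence of bead-bound GFP antibody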). To be noted: Protein G beads, DSG3-Fc, scFv-GFP binding, at 10 µM, stronger effect = lower value.
Test [14] in a line: Nile Red efflux blockade in pump-expressing yeast – validation compound set, multiplex, phenotypic, pilot screen (AID 588506;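 active = efflux inhibition above 0.42, the validation set average plus 4 SD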;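 note: Nile Red retained in cells so higher fluorescence means more efflux inhibition; 0 = negative control wells and 1 = enniatin B 25 µM full block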). To be noted: S. cerevisiae pump-expressing triplex, Nile Red efflux flow cytometry; at 10 µM; stronger effect = higher value; the pumps come from Candida albicans.
For test [15], the target named is ATP-binding cassette sub-family B member 6 (Homo sapiens) (UniProt Q9NP58). Nature of the test: blockers of ABCB6-driven porphyrin uptake – K562-ABCB6 cells, flow cytometry, validation set, pilot screen (AID 588550;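 active = inhibition above the screen-wide mean plus 3 SD, about 51%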;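 note: 0% = DMSO wells and 100% = benzethonium chloride 70 µM positive control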). To be noted: K562-ABCB6 porphyrin accumulation, 1 h, at 10 µM, stronger effect = higher value.
ATP-binding cassette sub-family B member 6 (Homo sapiens), sequence (Q9NP58 whole entry, looked up): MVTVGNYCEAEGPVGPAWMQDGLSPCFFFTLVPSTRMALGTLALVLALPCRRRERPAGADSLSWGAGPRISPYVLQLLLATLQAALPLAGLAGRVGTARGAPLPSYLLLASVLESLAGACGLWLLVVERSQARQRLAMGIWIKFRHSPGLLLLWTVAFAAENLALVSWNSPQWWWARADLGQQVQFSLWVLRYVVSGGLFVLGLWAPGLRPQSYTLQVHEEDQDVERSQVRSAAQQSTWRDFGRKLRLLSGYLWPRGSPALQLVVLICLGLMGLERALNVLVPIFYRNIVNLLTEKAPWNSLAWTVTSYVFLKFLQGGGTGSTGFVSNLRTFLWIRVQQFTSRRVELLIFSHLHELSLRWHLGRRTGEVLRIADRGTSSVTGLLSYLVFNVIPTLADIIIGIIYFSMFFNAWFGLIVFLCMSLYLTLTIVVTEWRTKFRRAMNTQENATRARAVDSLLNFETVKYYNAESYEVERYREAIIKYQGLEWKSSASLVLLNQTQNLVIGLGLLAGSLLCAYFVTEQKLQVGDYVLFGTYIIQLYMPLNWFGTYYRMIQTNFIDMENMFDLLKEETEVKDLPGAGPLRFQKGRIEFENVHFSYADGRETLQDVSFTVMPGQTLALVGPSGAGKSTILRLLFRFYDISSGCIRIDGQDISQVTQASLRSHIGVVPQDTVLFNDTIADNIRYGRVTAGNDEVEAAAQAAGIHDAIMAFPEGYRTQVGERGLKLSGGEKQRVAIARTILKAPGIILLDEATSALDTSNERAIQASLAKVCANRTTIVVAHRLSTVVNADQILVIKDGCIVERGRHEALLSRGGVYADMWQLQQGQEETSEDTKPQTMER
The nature of test [16]: AML differentiation inducers, ER-HoxA9 marrow cells – cell-based, GFP/MAC1 double positive, flow cytometry, validation set, primary screen (AID 588685;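 active = differentiation response of at least 50%, scaled between solvent and reference control, from cells with both markers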;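 note: compound exposure lasts four days before antibody staining and flow analysis; 0% = DMSO wells and 100% = 5 µM fulvestrant positive control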). To be noted: stronger effect = higher value, normalized: vehicle 0, fulvestrant 100.

Beta-2 adrenergic receptor (Homo sapiens), sequence (P07550 whole entry, looked up): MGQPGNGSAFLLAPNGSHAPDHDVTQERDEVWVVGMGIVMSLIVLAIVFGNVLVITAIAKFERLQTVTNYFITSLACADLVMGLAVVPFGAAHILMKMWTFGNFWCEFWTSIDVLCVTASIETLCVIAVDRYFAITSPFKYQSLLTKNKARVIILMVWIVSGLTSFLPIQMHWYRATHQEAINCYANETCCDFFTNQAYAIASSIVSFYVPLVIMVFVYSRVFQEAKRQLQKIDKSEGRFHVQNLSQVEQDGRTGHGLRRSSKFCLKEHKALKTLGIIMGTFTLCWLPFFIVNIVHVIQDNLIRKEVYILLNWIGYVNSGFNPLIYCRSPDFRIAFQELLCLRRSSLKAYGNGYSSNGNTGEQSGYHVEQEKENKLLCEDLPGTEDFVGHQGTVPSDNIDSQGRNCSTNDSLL

The inhibition is the change of the read-out against control, counted positive when it falls. Take `Cc1ccc2c(c1)c1c3n2CCCN(Cc2ccccc2)C3CCC1` (stereo not given): the percent of DMSO control GFP in [1] was 100% (inactive). The values for the GFP response vs DMSO in test [2] and in test [4] were 104% (inactive) and 103% (inactive), respectively. Moreover, the percent response of DMSO control in [3] was 105% (inactive). In addition, the GFP response, % of DMSO in [5] is 92.5% (inactive). The molecule further registered a double positive events in [6] of 77.6%. Further, the vesicle binding response in test [6] was 490% (inactive). Besides, the inhibition in test [7] was -27.7% (inactive); in test [11], -2.35% (inactive); in test [15], 6% (inactive). The superoxide response (% of plate) in test [8] is 81.8% (inactive). Besides, the aptamer binding inhibition in [9] was 0% (inactive). For the same molecule, the response in [10] is 14.8% (inactive); in test [12], -2.93% (inactive). Besides, in test [13], the binding (% of control) was 102% (inactive). In test [14], the efflux inhibition (fraction of control) is 0.33 (inactive). Moreover, the differentiation response in test [16] was 8.8% (inactive).
Regarding `Cc1cc(Cl)cc2c1NC(=O)[C@]21[C@@H]2C(=O)N(Cc3ccccc3)C(=O)[C@@H]2[C@@H]2CCCN21`, in [1], the percent of DMSO control GFP was 96.2% (inactive). Moreover, the results for the GFP response vs DMSO in [2] and in test [4] were 95.7% (inactive) and 102% (inactive), respectively. In addition, the percent response of DMSO control in test [3] was 90.5% (inactive). Besides, the GFP response, % of DMSO in [5] is 99.6% (inactive). This molecule displayed a double positive events in test [6] of 63.7%. The vesicle binding response in test [6] is 154% (inactive). In addition, the inhibition is -232% (inactive) in [7], -2.45% (inactive) in [11] and -22% (inactive) in test [15]. For the same molecule, the superoxide response (% of plate) in test [8] was 95.7% (inactive). The aptamer binding inhibition in test [9] is 6% (inactive). In addition, the response in [10] is -4.55% (inactive); in test [12] it was 3.96% (inactive). For the same molecule, in test [13], the binding (% of control) was 104% (inactive). Further, the efflux inhibition (fraction of control) in test [14] was 0.08 (inactive). Also, the differentiation response in test [16] was -14.8% (inactive).
As for `O=C(CCC1CCCN(C(=O)c2ccsc2)C1)NCc1ccc(F)c(F)c1` (stereo not given), in test [1], the percent of DMSO control GFP is 99% (inactive). Also, the GFP response vs DMSO in [2] and in test [4] was 103% (inactive) each time. In test [3], the percent response of DMSO control was 94.2% (inactive). In [5], the GFP response, % of DMSO is 98.9% (inactive). The same molecule showed a double positive events in test [6] of 62.4%. For the same molecule, the vesicle binding response in [6] is 183% (inactive). For the same molecule, the inhibition in test [7] is -9.79% (inactive); in test [11] it was -6.99% (inactive); in test [15], -8% (inactive). In [8], the superoxide response (% of plate) is 102% (inactive). The aptamer binding inhibition in test [9] was -2% (inactive). Also, the figures for the response in test [10] and in test [12] were -9.44% (inactive) and 1.61% (inactive), respectively. Also, in [13], the binding (% of control) is 104% (inactive). The efflux inhibition (fraction of control) in [14] is 0.08 (inactive). In addition, the differentiation response in test [16] is 8.06% (inactive).
`COc1ccc2c(CC(=O)NCC3CCC(C(=O)O)CC3)cc(=O)oc2c1` (stereo not given): the percent of DMSO control GFP in test [1] is 101% (inactive). Also, the values for the GFP response vs DMSO in [2] and in test [4] were 103% (inactive) and 101% (inactive), respectively. Besides, the percent response of DMSO control in test [3] is 105% (inactive). In test [5], the GFP response, % of DMSO is 107% (inactive). This molecule also gave a double positive events in test [6] of 59.6%. Further, the vesicle binding response in test [6] is 116% (inactive). The inhibition was -9.13% (inactive) in test [7], -1.68% (inactive) in [11] and -1% (inactive) in [15]. Besides, in [8], the superoxide response (% of plate) was 111% (inactive). In [9], the aptamer binding inhibition was -2% (inactive). Moreover, the response in test [10] was -4.55% (inactive); in test [12], 7.23% (inactive). Also, the binding (% of control) in test [13] is 102% (inactive). Further, the efflux inhibition (fraction of control) in test [14] is 0.04 (inactive). The differentiation response in [16] was 4.2% (inactive).
On to `O=C1c2ccccc2C(=O)N1/N=C/c1ccc(Oc2ccc([N+](=O)[O-])cn2)cc1`, for which the percent of DMSO control GFP in test [1] is 103% (inactive). In addition, the figures for the GFP response vs DMSO in [2] and in test [4] were 107% (inactive) and 92% (inactive), respectively. For the same molecule, the percent response of DMSO control in [3] is 115% (inactive). The GFP response, % of DMSO in [5] was 107% (inactive). For the same molecule, the double positive events in [6] amounted to 56.2%. The vesicle binding response in [6] was 38.7% (inactive). Moreover, the inhibition is 12% (inactive) in test [7], 2.91% (inactive) in [11] and -7% (inactive) in test [15]. Besides, the superoxide response (% of plate) in test [8] was 106% (inactive). The aptamer binding inhibition in test [9] is 0% (inactive). The response is -4.65% (inactive) in test [10] and -3.15% (inactive) in test [12]. In [13], the binding (% of control) is 92.5% (inactive). The efflux inhibition (fraction of control) in test [14] is -0.01 (inactive). For the same molecule, the differentiation response in [16] was -7.57% (inactive).
